Growth inhibition data for 40 molecules are collected here from PubChem BioAssay (NCI).

Each structure is given as a SMILES string. The panel holds about 79,000 compounds, 15% with a hit somewhere; the sample as a whole holds those more often. Values without a mark were called inactive. Activity calls are given as the source filed them. Cut-off read from the data, not from the text of the source: active = growth inhibition above about 70%; inactive = the rest.

The assay in a line: NCI Yeast Anticancer Drug Screen. Data for the mlh1 rad18 strain (AID 175). The conditions noted are these: S. cerevisiae mlh1 rad18 strain growth inhibition; at 50.0 µM; stronger effect = higher value. Here is the method:
Growth inhibition of yeast strains with defined genetic alterations is measured as a screen for potential anti-cancer activity. Selected strains with alterations in DNA damage repair or cell cycle control were exposed to compounds and growth inhibition was measured relative to vehicle treated controls. The strain used in this assay is mlh1 rad18
For `CC(C)(C)NC(=O)Nc1nccs1`, the growth inhibition was 9.85%. Take `O=C1CCC(=O)N1Cl`: the growth inhibition was -13.8%. The result for `CCSC1C(N=[N+]=[N-])C(CO)OC1n1cnc2c(N)ncnc21` (stereo not given) reads 4.7%; that for `Cc1cnc(N)s1`, 9.45%.

For the molecule `Cc1c(O)cc(O)c(C)c1C`, the growth inhibition is -8.65%.

For `N#CC1CCCC/C1=N/NC(N)=O` (stereo not given), the growth inhibition was -6%. Consider `Cc1c2sc3ccccc3[nH]c2nc2[nH]c3ccccc3sc12`, for which the growth inhibition is 0.95%. Consider `COCCCNc1ncnc2c1cnn2-c1ccc(Cl)cc1`, for which the growth inhibition is -4.45%.

As to `NC(=O)Cc1csc(Br)n1`, the growth inhibition is 7.9%. Consider `CCCCNCC1COc2cccc(OCC)c2O1` (stereo not given), for which the growth inhibition is 4%.

Regarding `COc1ccccc1/C=N\NC(C)=O`, the growth inhibition was -14.7%.

Regarding `C=C(C)C(=O)OCC(CC)(COC(=O)C(=C)C)COC(=O)C(=C)C`, the growth inhibition is 0%. With `CC(=O)NCC(OC(C)=O)c1ccc2c(c1)[nH]c1ccccc12` (stereo not given), the growth inhibition was 31.2%.

Regarding `CSc1nc(NC2OC(COC(C)=O)C(OC(C)=O)C(OC(C)=O)C2OC(C)=O)c2c(n1)OCC2=O` (stereo not given), the growth inhibition was 18.1%. For `CN(C)c1cc(N(C)C)c2cc(C#N)ccc2n1` the value was 5.75%; for `O=C(Nc1ccc(CSc2ccc(Cl)cc2)o1)N1CCOCC1`, 25.4%.

Regarding `O=C1N(CC2CO2)CCN1CC1CO1` (stereo not given), the growth inhibition was -76%. For `O=C(Cc1n[nH]c(=S)nc1CC(=O)c1ccccc1)c1ccccc1`, the growth inhibition is 7.4%. Consider `CC1CC(O)CC(C)(C)C1.CC1CC(O)CC(C)(C)C1.CC1CC(O)CC(C)(C)C1.CC1CC(O)CC(C)(C)C1.[Ti]` (stereo not given), for which the growth inhibition is 31.9%.

As to `CNCCNc1ncc([N+](=O)[O-])s1`, the growth inhibition was -32.5%.

Turning to `O=C(O)CCc1coc2ccc(O)cc12`, the growth inhibition was 14.2%. The result for `Brc1nc2c3ccccc3ncn2c1Br` reads 23.3%; that for `CCOC(CCCl)c1ccccc1` (stereo not given), -10.3%.

With `CC(C)/C=C(/CC(C)C)C(CCC(=O)Nc1ccccc1)C(=O)Nc1ccccc1` (stereo not given), the growth inhibition is 35.2%. The result for `CCN(CC)Cc1c(C)cccc1O` reads -16.4%; that for `O=C(O)/C=C/C(=O)Nc1cc(Cl)cc2c1-c1c(Cl)cc(Cl)cc1C2=O`, 4.25%; that for `CC1(C)CC(C2=NCCO2)CC(C)(C)N1`, -31.1%. For `CN=C(NC#N)NCc1ccccc1` the value was 8.45%; for `O=C(O)CSc1ccc2c3c(cccc13)C(=O)c1ccccc1-2`, 3.1%. For `O=C(Cc1ccccc1)Nc1cccc2ccccc12` the value was 0.9%; for `CN(C)CC(CN(C)C)C(=O)O`, -15.7%; for `C/C(CCn1[nH]c(=O)ccc1=O)=N\N=C(N)N`, 1.7%.

Regarding `Cc1ccc(C(O)(c2ccc(C)cc2)C2CCCCC2=C(c2ccccc2)c2ccccc2)cc1` (stereo not given), the growth inhibition is 15.2%.

Consider `O=C1c2cccc3cccc(c23)C(=O)N1Cc1ccco1`, for which the growth inhibition is 24.7%.

In the case of `Cc1cc(S(=O)(=O)NC(=NCC(=O)NN)NN)c(S)cc1Cl`, the growth inhibition is 15.4%. As to `Nc1nnc(CCC(=O)Nc2cccc(C(F)(F)F)c2)n1N`, the growth inhibition is 1.55%. For `CC1CN(CCCOC(=O)Nc2cccc3ccccc23)CCN1Cc1ccccc1` (stereo not given) the value was 95.8% (active).

On to `N#CCC1(O)c2ccccc2-c2ccccc21`, for which the growth inhibition was 9.9%. The result for `COc1ccc2c(c1OC)C1=NCCc3cc4c(cc3C1(OC)C2=O)OCO4` (stereo not given) reads -1.2%; that for `O=C(N/N=C\c1coc([N+](=O)[O-])c1)N/N=C/c1ccoc1`, 1.1%.
